# Source: PubChem
# hgDAF-12 ag – activates the H. glycines DAF-12 receptor ligand-binding domain. HEK293 GAL4-hgDAF12 UAS-luciferase reporter, agonist luminescence; normalized to butyrate control. activation, % at 6.8 µM. 370,000 tested, 1.8% active. AID 687014;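 active means activation above a cutoff set at the mean of all screened compounds plus 3 SD, cut at about 10% in these data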;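 further: 0% = DMSO wells and 100% = sodium butyrate wells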
# DAX1 inh-1 – inhibits human nuclear receptor DAX1 | inhibition, % at 6.75 µM | AID 504766 | P51843 | HEK293 Gal4-DAX1 luciferase reporter, luminescence | 340,000 tested, 0.99% active;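 active means inhibition above the mean over all tested compounds plus 3 SD, cut at about 4.2% in these data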;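 further: 0% = DAX1-transfected cells with DMSO and 100% = empty-vector control cells with DMSO; inhibition shows as a rise in luminescence from relieved DAX1 repression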
# Target sequence (P51843 207-470 limits assumed): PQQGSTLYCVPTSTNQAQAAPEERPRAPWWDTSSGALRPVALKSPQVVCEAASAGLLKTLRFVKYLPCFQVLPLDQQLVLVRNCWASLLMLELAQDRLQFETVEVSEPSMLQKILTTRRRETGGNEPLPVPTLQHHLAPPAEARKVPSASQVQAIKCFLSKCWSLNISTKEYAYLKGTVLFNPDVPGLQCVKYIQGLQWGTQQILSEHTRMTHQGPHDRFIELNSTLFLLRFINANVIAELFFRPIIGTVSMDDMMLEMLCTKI
# ssDAF12 agonist – activators of S. stercoralis DAF-12 nuclear receptor; HEK293 ssDAF-12/GRIP1 lit1-tk-luc reporter, luminescence; % of 3 µM dafachronic acid response; activation, % at 6.8 µM; 370,000 tested, 1% active;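 active means activation above the mean over all tested compounds plus 3 SD, cut at about 0.9% in these data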;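 further: 0% = DMSO-only wells and 100% = 3 µM delta7-dafachronic acid wells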
# DAX1 inh-2 – blocks DAX1 repression of SF-1 activated StAR promoter | HEK293T StAR-luciferase reporter, SF-1/DAX-1 repression relief | inhibition, % at 6.8 µM | 370,000 tested, 1.1% active;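 active means inhibition above the mean over all tested compounds plus 3 SD, cut at about 3.6% in these data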;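 further: 0% = DAX-1 cells with DMSO and 100% = cells lacking DAX-1 with DMSO; higher inhibition means more luminescence from relief of DAX-1 repression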
# hcDAF12 agonist – activates DAF-12 receptor from parasite H. contortus; 370,000 tested, 1.4% active; activation, % at 6.8 µM; HEK293 hcDAF-12 lit1-tk-luc reporter, luminescence; 0% DMSO, 100% Δ7-dafachronic acid;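 active means activation above the mean of all tested compounds plus 3 SD, cut at about 5.5% in these data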;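 further: 100% = response to 3 µM Δ7-dafachronic acid high control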
# An asterisk follows results filed as active; x = no result shown. Shown are actives, neighbours in structure and some others; about 4.1% of the full set was active somewhere.
SMILES,hgDAF-12 ag,DAX1 inh-1,ssDAF12 agonist,DAX1 inh-2,hcDAF12 agonist
CN(Cc1ccccc1)S(=O)(=O)c1cccc(C(=O)OCc2ccccc2)c1,0,x,-1,0,-1
O=C(OCc1ccccc1)c1c(-c2ccccc2)oc2c1C(OCCO)CCC2 (configuration not stated),1,x,1.5*,-1,1
COc1cccc(OCc2cc(C(=O)N3CCNC(=O)C3Cc3ccccc3)no2)c1 (configuration not stated),6,1,-1,4.2*,-1
Cc1ccc2nc3sc(C(=O)N4CCOCC4)c(N)c3cc2c1,9,1,1,3.7*,6.5*
O=C(Nc1ccccc1C(=O)Nc1ccccc1)c1ccccc1F,0,0,-1,0,0
c1ccc(-c2nnc(-c3ccccn3)nn2)nc1,13*,3,0,3,4
CCCC(=O)Nc1ccc(C#Cc2ccccc2)cc1,12*,1,-1,2,-1
CC(=O)Nc1ccc2ccccc2c1,x,0,x,x,x
Cc1ccc(/C=C/C(=O)c2ccccc2O)cc1,1,3,-1,0,-2
O=C(C(=O)N1CCN(S(=O)(=O)c2ccc(Cl)cc2)CC1)c1cccc(C(F)(F)F)c1,1,x,-1,1,-1
CCN(CC)CCn1c(NC(=O)c2ccc(C(F)(F)F)cc2)nc2ccccc21,0,1,-1,0,0
CNC(=O)[C@@H](NC(=O)[C@H](CC(C)C)[C@H](O)C(=O)NO)C(C)(C)C,-5,x,-1,-1,-4
O=C(N/N=C/C1CC2CCC1C2)C1CC1 (configuration not stated),1,0,-1,3.7*,2
COc1cc(C)ccc1OCC(=O)NC1CCCCCC1,8,1,-1,4.3*,0
COc1ccc(S(=O)(=O)N2CCCCC2)cc1NC(=O)CN1C(=O)NC(C)(C2CC2)C1=O (configuration not stated),-1,0,-1,0,-1
CCn1c(SCC(=O)c2ccc(-c3ccccc3)cc2)nnc1-c1ccc(C(C)(C)C)cc1,1,x,-2,-2,1
Oc1ccc(N=Nc2ccccc2)cc1,10,2,0,1,4
CCSc1ccccc1C(=O)Nc1cccnc1,3,4.7*,-1,1,-1
C/C(=N\NC(=O)CCn1nnc2ccccc21)c1ccco1,-2,4.7*,0,0,-1
CCNc1nc(-c2ccc(Cl)cc2)cs1,12*,1,0,1,2
O=C(Nc1nc2ccc([N+](=O)[O-])cc2s1)c1c(F)cccc1F,-1,0,-1,0,-1
COc1ccc(C(=O)NCc2ccc(-c3nc4ccccc4s3)cc2)cc1OC,5,0,0,0,-1
Cc1cc(C(=O)Nc2ccc(N3CCOCC3)c(Cl)c2)c(C)o1,1,4.2*,-1,0,2
COc1ccc(S(=O)(=O)NCc2ccco2)cc1C(=O)N1CCCCC1,2,5.0*,-1,0,-2
COc1ccc(NC(=O)NCCCN2CCN(c3ccc(F)cc3)CC2)cc1OC,-1,x,-1,1,-1
SMILES,hgDAF-12 ag,DAX1 inh-1,ssDAF12 agonist,DAX1 inh-2,hcDAF12 agonist
O=C(Nc1ccc(F)cc1)OCc1cn(Cc2ccc(F)cc2F)nn1,3,x,-1,-1,-2
O=C(O)CN1C(=O)C=CC1=O,3,4.7*,-1,0,1
O=C(Nc1ccc2[nH]ccc2c1)c1cc(-c2ccc(Cl)cc2)nc2ccccc12,6,x,1,0,6.2*
CCOC(=O)c1c(C)[nH]c(C(=O)COC(=O)CCSc2ccccc2)c1C,9,1,0,0,6.3*
O=C(O)c1ccc(/C=N/Nc2nc3ccccc3[nH]2)cc1,2,8.9*,0,0,-1
COC(=O)[C@]12C[C@H](CC(=O)NCc3ccccc3)C(=O)N(Cc3cccc4ccccc34)C1=C[C@H](C(C)(C)C)O[C@@H]2C,0,x,-1,-1,-2
Cn1ccc(NC(=O)c2ccc(Cl)cc2Cl)n1,7,1,-1,3.9*,-1
Cc1ccccc1Cn1cc(COC(=O)N(C)Cc2ccccc2)nn1,2,x,0,-1,0
